PubChem BioAssay (EPA / NIEHS)
Records with an inconclusive call do not appear. Activity calls are given as the source filed them. The calls were made as follows, unless noted: active = hit-call score of the fitted dose curve at least 0.9, where 1 is the maximum; inconclusive = response in the unintended direction; inactive = score below 0.9.

Biological target: Estrogen receptor (Homo sapiens) (UniProt P03372)
Test: CCTE_Deisenroth_AIME_384WELL_LUC_Shift: CCTE's 384-well Estrogen Receptor Transactivation Assay with AIME metabolic competence data shift (ERTA luciferase; difference in metabolism positive and negative), Deisenroth Lab (AID 2284041; active = hit-call score of the fitted dose curve at least 0.9, where 1 is the maximum; inactive = score below 0.9;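 also: shift is response with S9 minus without S9 so positive means metabolism raised ER signal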)
Outline: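 Chemicals (0.002–200 uM, 10 points) pre-incubated 2 h with alginate-encapsulated induced male Sprague Dawley rat liver S9 or S9-free, then medium applied 24 h to VM7Luc4E2 cells; luciferase. Endpoint is per-concentration difference, S9-positive minus negative.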

Chain of Estrogen receptor (Homo sapiens) (P03372 whole entry, looked up): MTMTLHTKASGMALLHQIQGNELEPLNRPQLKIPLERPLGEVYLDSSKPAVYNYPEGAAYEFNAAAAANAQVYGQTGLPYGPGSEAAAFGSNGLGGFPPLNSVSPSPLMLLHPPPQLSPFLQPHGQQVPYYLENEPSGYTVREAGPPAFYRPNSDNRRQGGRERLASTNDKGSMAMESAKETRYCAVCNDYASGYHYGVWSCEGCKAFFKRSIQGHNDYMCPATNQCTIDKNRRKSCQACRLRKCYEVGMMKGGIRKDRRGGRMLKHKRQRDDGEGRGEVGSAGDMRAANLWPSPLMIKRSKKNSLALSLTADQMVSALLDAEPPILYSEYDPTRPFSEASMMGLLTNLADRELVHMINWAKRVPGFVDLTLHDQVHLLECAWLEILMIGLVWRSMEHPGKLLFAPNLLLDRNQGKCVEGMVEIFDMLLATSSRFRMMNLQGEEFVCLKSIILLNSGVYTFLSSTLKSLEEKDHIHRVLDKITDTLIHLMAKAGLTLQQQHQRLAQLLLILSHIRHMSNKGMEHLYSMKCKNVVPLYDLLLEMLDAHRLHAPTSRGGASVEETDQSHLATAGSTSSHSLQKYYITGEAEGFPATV

Structure (SMILES)	outcome	AC50
NC(=O)O	inactive	–
CC(C)(c1ccccc1)c1ccc(O)c(C(C)(C)c2ccccc2)c1	inactive	–
CCC(C)(C)c1ccc(O)c(C(C)(C)CC)c1	inactive	–
CNC(=O)O/N=C/C(C)(C)S(C)=O (stereo unspecified)	inactive	–
OCC(O)CCl (stereo unspecified)	–	0.00281 µM (active)
C=C(C)C#N	inactive	–
CCOP(=S)(OCC)SCSP(=S)(OCC)OCC	inactive	–
COP(=O)(OC)OC	inactive	–
O=S(=O)(c1ccc(Cl)cc1)c1ccc(Cl)cc1	inactive	–
O=C1C(Cl)=C(Cl)C(=O)c2ccccc21	inactive	–
CC(=O)C=C(C)C	inactive	–

Test system: DIO3 (gene 1735)
Test: CCTE_GLTED_hDIO3: CCTE's human Deiodinase 3 (DIO3) Inhibition Assay, Great Lakes Toxicology and Ecology Division (GLTED) Lab (AID 2284055);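 as to AC50: potency is for inhibition seen as loss of released iodide signal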
Outline: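 Inhibition is read as reduced iodide release, measured spectrophotometrically by the Sandell-Kolthoff cerium/arsenic reaction. Adenovirus-expressed human DIO3 enzyme is exposed to chemical for 3 h, n=3 plates. Iodinated chemicals, nitrite, iron or thiocyanate may interfere.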

Structure (SMILES)	AC50	outcome
Cl/C=C\C[N+]12CN3CN(CN(C3)C1)C2	100 µM (active)	–
C=CC(=O)OCCCCCC(C)C	35.4 µM (active)	–
CC12CC1(C)C(=O)N(c1cc(Cl)cc(Cl)c1)C2=O (stereo unspecified)	–	inactive
CC(C)(c1ccccc1)c1ccc(O)c(C(C)(C)c2ccccc2)c1	17.3 µM (active)	–
CC(C)(C)CC(C)(C)c1ccc(O)cc1	82 µM (active)	–
CC(C)(c1ccc(OCC2CO2)cc1)c1ccc(OCC2CO2)cc1 (stereo unspecified)	3.62 µM (active)	–
Clc1ccc(COC(Cn2ccnc2)c2ccc(Cl)cc2Cl)cc1 (stereo unspecified)	–	inactive
CCC(C)(C)c1ccc(O)c(C(C)(C)CC)c1	18.9 µM (active)	–
CCCCCCCCc1ccc(O)cc1	19.9 µM (active)	–
O=C1C(Cl)=C(Cl)C(=O)c2ccccc21	11.3 µM (active)	–

Test system: not listed separately
Test: CCTE_Shafer_MEA_acute_AB: CCTE's Alamar Blue Assay for Cytotoxicity in the Neural Acute Assay, Shafer Lab (AID 2284069);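 also: active compounds lower the viability signal compared with DMSO wells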
Outline: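 Primary rat cortical neurons on MEA plates, exposed acutely after baseline recording on day 13 or 15 post-plating. Viability by CellTiter Blue resazurin reduction (1:6 reagent dilution), fluorescence 544/590 nm; loss of signal versus DMSO.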

Structure (SMILES)	outcome	AC50
CC(C)(c1ccccc1)c1ccc(O)c(C(C)(C)c2ccccc2)c1	inactive	–
CC(C)(C)CC(C)(C)c1ccc(O)cc1	inactive	–
COC(=O)Cc1ccccc1	inactive	–
CCC(C)(C)c1ccc(O)c(C(C)(C)CC)c1	–	35.4 µM (active)
O=C(Nc1ccc2[nH]ccc2c1)c1cc2cc(F)ccc2n1Cc1cccc(F)c1	inactive	–
CCOP(=S)(OCC)SCSP(=S)(OCC)OCC	inactive	–
CC(C)(OO)c1ccccc1	inactive	–
CCCCCCCCc1ccc(O)cc1	inactive	–
CCN1CCC2(CC1)COc1cc3c(cc12)N(C(=O)c1ccc(-c2ccc(-c4nnc(C)o4)cc2C)cc1)CC3	–	17.2 µM (active)
C[C@]12CCC(=O)C[C@@H]1CC[C@@H]1[C@@H]2CC[C@]2(C)[C@@H](O)CC[C@@H]12	inactive	–
